Experimental data: ChEMBL document CHEMBL1961873, “Compounds: GSK PKIS; Assays: Nanosyn kinase panel” (2012)

What was measured:
[1] = molecular target: T1, Inhibitor of nuclear factor kappa-B kinase subunit epsilon (Homo sapiens) (UniProt Q14164); conditions: at 1 µM;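 further: reported values are averaged percent inhibition figures against human IKKε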
T1 sequence (whole entry): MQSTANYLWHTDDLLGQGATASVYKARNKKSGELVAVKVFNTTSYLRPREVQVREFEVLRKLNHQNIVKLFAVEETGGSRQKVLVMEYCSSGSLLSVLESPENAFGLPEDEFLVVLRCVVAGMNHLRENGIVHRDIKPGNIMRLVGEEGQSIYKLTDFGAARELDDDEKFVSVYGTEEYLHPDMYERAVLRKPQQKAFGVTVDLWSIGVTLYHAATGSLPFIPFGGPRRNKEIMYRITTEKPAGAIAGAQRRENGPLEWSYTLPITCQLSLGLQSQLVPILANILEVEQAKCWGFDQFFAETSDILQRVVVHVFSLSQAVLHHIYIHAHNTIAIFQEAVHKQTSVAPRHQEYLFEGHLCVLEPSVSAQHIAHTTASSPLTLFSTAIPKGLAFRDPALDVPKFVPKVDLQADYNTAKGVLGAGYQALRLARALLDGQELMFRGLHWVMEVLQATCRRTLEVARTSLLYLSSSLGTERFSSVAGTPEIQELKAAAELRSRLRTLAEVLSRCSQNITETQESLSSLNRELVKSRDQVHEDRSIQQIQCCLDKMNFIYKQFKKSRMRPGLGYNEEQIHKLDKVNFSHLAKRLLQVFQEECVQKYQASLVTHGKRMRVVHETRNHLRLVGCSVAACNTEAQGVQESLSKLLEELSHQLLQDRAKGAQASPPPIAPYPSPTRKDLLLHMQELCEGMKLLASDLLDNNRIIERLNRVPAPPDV

[2] = molecular target: T2, Serine/threonine-protein kinase Nek1 (Homo sapiens) (UniProt Q96PY6); conditions: at 0.1 µM
T2 sequence (whole entry): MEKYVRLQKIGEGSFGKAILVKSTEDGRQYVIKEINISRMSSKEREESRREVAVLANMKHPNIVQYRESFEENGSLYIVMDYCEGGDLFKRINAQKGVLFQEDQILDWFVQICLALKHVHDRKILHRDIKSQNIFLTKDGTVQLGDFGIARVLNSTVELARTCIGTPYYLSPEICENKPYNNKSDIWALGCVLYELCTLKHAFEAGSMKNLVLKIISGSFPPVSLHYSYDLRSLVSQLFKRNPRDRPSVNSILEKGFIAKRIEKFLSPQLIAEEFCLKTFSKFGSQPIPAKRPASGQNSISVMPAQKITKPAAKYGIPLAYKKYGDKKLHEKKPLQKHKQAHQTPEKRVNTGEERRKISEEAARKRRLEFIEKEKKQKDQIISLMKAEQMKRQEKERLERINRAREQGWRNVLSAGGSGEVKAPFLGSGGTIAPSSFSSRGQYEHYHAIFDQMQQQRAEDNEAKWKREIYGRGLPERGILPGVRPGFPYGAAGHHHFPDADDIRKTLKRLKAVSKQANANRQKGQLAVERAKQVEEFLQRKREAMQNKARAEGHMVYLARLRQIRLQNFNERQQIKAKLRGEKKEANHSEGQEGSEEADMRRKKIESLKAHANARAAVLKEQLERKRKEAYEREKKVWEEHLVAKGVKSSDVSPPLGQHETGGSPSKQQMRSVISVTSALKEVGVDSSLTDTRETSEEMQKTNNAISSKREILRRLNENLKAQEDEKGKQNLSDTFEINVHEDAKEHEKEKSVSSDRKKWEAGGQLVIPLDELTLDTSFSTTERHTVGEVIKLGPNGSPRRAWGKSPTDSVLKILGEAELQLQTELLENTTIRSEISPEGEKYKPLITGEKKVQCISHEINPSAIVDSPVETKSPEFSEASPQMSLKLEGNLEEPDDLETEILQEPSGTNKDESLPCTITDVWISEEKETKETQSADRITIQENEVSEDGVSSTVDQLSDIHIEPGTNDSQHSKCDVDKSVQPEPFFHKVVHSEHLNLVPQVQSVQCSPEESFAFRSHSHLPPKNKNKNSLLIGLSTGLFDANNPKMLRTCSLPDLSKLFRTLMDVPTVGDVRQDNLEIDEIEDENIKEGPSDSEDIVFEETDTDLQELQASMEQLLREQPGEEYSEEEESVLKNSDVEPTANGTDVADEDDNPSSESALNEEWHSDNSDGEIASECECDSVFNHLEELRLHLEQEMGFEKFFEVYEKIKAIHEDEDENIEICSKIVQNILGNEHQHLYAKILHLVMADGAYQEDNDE

[3] = molecular target: T2, Serine/threonine-protein kinase Nek1 (Homo sapiens); conditions: at 1 µM
[4] = molecular target: T3, Serine/threonine-protein kinase Nek2 (Homo sapiens) (UniProt P51955); conditions: at 0.1 µM
T3 sequence (whole entry): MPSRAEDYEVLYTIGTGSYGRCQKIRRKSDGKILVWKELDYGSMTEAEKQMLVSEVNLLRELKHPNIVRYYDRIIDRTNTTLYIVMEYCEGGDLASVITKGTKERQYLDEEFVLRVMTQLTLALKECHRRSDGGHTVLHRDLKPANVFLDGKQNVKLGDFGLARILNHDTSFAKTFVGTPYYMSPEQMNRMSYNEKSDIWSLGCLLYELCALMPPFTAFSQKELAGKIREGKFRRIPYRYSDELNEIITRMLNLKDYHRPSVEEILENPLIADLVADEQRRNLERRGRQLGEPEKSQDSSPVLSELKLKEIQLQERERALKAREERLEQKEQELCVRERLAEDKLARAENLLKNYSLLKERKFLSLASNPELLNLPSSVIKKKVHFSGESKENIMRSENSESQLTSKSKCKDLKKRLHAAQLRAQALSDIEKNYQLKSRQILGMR

[5] = molecular target: T3, Serine/threonine-protein kinase Nek2 (Homo sapiens); conditions: at 1 µM
[6] = molecular target: Serine/threonine-protein kinase Nek6 (Homo sapiens) (UniProt Q9HC98); conditions: at 0.1 µM
Chain of Serine/threonine-protein kinase Nek6 (Homo sapiens) (Q9HC98 whole entry): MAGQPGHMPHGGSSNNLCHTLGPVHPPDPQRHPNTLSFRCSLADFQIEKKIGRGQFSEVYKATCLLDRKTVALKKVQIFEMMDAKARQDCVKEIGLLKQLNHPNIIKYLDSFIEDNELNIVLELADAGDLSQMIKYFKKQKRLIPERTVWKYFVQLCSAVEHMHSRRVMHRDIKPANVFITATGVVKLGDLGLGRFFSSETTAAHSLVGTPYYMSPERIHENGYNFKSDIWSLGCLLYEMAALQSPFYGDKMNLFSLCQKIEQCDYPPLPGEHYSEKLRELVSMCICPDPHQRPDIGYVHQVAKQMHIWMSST

[7] = molecular target: Serine/threonine-protein kinase Nek6 (Homo sapiens) (UniProt Q9HC98); conditions: at 1 µM
[8] = molecular target: Serine/threonine-protein kinase Nek7 (Homo sapiens) (UniProt Q8TDX7); conditions: at 0.1 µM
Chain of Serine/threonine-protein kinase Nek7 (Homo sapiens) (Q8TDX7 whole entry, looked up): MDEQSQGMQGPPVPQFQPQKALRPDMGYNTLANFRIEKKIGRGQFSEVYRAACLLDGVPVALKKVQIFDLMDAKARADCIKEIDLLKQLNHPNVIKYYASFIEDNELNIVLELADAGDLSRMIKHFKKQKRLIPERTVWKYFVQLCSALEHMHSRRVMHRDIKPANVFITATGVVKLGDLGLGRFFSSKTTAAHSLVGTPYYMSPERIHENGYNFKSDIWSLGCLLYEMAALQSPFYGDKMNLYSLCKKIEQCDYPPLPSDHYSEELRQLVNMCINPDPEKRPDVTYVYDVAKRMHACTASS

[9] = molecular target: Serine/threonine-protein kinase Nek7 (Homo sapiens) (UniProt Q8TDX7); conditions: at 1 µM
[10] = molecular target: T4, Serine/threonine-protein kinase Nek9 (Homo sapiens) (UniProt Q8TD19); conditions: at 0.1 µM
T4 sequence (whole entry): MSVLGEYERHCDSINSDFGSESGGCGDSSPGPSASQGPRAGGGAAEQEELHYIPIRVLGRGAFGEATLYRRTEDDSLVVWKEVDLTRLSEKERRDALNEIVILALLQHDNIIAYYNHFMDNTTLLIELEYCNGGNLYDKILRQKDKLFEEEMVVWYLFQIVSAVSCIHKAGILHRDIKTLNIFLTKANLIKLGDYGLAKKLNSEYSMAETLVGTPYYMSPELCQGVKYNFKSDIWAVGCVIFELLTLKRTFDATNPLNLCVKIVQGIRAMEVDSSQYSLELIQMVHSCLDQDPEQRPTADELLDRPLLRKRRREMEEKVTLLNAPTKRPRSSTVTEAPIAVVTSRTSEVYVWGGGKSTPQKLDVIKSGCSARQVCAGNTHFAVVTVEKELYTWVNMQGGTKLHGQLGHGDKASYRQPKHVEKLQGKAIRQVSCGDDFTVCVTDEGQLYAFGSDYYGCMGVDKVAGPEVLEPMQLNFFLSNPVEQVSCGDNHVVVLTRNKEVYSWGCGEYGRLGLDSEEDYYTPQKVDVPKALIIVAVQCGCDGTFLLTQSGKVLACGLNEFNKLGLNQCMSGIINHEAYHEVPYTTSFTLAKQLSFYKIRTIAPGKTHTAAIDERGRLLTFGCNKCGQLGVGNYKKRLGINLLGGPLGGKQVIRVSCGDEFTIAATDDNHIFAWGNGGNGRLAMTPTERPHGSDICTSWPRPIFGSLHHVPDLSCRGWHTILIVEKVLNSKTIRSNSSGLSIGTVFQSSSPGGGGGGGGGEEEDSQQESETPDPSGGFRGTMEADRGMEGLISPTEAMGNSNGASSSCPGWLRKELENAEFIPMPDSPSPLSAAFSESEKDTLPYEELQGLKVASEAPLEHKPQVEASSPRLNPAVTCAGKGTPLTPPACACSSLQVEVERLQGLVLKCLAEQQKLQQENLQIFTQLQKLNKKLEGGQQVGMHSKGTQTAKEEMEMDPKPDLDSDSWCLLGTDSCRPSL

[11] = molecular target: T4, Serine/threonine-protein kinase Nek9 (Homo sapiens); conditions: at 1 µM
[12] = molecular target: Serine/threonine-protein kinase PLK1 (Homo sapiens) (UniProt P53350); conditions: at 0.1 µM
Chain of Serine/threonine-protein kinase PLK1 (Homo sapiens) (P53350 whole entry): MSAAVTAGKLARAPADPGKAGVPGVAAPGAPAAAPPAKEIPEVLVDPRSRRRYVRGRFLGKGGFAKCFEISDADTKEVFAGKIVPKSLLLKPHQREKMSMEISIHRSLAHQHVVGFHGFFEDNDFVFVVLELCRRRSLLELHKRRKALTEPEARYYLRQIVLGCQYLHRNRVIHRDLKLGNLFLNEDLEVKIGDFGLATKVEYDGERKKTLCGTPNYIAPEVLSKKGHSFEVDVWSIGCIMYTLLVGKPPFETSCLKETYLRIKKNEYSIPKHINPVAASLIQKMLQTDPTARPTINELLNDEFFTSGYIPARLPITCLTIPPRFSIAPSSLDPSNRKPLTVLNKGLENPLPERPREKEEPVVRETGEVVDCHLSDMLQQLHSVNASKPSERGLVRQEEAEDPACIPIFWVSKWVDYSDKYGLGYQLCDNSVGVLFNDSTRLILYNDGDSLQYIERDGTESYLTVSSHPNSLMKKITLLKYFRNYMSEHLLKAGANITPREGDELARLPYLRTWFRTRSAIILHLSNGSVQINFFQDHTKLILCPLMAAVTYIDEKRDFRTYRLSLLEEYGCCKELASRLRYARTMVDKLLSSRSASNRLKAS

[13] = molecular target: Serine/threonine-protein kinase PLK1 (Homo sapiens) (UniProt P53350); conditions: at 1 µM
[14] = molecular target: T5, Dual specificity protein kinase TTK (Homo sapiens) (UniProt P33981); conditions: at 0.1 µM
T5 sequence (whole entry): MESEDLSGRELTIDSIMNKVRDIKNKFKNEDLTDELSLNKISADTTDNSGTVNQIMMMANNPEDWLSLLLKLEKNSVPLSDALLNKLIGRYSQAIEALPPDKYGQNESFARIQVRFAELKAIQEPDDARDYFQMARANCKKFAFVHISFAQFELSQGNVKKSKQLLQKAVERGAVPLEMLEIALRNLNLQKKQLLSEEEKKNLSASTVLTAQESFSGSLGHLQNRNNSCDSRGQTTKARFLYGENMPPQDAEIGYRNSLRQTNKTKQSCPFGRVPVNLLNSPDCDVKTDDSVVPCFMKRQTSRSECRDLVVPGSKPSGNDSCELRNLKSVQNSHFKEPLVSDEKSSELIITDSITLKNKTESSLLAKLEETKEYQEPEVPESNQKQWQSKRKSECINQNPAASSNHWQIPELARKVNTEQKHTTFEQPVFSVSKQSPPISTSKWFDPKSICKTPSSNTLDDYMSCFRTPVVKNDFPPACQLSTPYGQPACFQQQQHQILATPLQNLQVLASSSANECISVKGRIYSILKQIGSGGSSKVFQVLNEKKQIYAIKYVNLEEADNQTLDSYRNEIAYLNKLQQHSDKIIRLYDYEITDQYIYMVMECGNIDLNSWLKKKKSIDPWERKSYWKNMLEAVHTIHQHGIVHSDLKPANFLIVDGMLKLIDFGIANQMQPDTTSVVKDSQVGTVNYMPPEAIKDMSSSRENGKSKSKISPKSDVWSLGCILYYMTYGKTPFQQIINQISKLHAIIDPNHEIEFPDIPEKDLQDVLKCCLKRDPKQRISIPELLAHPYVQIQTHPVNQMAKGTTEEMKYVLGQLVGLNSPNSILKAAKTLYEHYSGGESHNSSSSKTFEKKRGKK

[15] = tested on: T6, Receptor-type tyrosine-protein kinase FLT3 (Homo sapiens), P36888 [D835Y]; conditions: at 1 µM
T6 sequence (whole entry): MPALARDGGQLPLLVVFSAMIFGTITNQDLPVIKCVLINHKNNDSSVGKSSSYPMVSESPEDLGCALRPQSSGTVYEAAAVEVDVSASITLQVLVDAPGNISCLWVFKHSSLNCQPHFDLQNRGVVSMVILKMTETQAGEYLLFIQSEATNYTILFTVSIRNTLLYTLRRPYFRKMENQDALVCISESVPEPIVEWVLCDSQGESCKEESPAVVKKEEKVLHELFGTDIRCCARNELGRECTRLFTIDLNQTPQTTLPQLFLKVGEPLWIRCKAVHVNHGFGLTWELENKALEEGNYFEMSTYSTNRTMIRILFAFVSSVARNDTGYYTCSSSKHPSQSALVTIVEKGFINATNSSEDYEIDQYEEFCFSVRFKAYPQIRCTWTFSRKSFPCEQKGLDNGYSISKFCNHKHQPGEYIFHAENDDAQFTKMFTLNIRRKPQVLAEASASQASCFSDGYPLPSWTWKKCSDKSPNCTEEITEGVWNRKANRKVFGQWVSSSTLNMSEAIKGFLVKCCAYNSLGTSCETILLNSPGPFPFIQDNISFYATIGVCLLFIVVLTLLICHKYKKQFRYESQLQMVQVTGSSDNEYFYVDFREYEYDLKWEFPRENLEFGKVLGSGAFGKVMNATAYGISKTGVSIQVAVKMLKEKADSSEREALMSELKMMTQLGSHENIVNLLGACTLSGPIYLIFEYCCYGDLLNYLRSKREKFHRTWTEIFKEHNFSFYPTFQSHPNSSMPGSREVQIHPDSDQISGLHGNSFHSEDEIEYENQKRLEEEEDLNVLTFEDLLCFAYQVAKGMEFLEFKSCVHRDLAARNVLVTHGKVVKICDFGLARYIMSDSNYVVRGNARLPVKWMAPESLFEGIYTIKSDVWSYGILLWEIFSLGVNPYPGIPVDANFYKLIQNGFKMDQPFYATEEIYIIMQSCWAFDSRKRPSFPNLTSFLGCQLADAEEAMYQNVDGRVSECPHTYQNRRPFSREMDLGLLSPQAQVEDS

[16] = molecular target: Vascular endothelial growth factor receptor 3 (Homo sapiens) (UniProt P35916); conditions: at 0.1 µM
Chain of Vascular endothelial growth factor receptor 3 (Homo sapiens) (P35916 whole entry): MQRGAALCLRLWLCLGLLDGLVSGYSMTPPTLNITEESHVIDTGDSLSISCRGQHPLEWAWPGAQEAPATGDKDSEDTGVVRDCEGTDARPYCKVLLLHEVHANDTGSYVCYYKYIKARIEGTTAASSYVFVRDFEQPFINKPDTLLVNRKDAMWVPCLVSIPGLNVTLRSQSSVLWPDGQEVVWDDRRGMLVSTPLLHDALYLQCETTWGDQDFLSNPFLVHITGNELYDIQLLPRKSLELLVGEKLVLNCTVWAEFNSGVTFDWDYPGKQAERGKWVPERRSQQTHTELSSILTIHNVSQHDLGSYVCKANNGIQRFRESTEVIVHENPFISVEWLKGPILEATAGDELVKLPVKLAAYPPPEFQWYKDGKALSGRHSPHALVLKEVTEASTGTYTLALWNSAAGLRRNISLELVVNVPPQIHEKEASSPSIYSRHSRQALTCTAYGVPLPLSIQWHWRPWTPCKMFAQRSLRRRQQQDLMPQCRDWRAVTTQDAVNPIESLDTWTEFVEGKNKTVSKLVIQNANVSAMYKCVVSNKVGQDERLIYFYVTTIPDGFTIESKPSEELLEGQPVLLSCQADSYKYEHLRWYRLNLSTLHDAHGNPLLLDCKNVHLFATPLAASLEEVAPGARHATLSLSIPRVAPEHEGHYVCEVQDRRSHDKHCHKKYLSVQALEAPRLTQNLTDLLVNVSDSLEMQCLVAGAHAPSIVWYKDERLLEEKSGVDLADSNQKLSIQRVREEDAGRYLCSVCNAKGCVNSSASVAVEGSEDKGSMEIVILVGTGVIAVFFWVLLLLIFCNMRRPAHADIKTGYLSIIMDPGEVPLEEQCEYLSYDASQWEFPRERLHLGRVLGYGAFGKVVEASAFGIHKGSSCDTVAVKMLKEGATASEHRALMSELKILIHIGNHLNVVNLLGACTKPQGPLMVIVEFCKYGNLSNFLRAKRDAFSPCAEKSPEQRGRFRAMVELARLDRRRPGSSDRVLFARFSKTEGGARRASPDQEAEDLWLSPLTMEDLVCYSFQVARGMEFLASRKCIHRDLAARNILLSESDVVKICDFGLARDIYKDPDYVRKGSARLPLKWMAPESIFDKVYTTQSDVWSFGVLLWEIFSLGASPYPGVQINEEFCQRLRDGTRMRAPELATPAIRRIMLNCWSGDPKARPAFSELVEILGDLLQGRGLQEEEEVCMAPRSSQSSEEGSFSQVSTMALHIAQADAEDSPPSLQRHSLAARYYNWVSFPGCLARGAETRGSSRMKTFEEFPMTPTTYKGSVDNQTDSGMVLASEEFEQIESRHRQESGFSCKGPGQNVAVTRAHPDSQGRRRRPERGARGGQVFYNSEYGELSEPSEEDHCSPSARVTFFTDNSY

[17] = molecular target: Vascular endothelial growth factor receptor 3 (Homo sapiens) (UniProt P35916); conditions: at 1 µM
[18] = molecular target: Macrophage colony-stimulating factor 1 receptor (Homo sapiens) (UniProt P07333); conditions: at 0.1 µM
Chain of Macrophage colony-stimulating factor 1 receptor (Homo sapiens) (P07333 whole entry): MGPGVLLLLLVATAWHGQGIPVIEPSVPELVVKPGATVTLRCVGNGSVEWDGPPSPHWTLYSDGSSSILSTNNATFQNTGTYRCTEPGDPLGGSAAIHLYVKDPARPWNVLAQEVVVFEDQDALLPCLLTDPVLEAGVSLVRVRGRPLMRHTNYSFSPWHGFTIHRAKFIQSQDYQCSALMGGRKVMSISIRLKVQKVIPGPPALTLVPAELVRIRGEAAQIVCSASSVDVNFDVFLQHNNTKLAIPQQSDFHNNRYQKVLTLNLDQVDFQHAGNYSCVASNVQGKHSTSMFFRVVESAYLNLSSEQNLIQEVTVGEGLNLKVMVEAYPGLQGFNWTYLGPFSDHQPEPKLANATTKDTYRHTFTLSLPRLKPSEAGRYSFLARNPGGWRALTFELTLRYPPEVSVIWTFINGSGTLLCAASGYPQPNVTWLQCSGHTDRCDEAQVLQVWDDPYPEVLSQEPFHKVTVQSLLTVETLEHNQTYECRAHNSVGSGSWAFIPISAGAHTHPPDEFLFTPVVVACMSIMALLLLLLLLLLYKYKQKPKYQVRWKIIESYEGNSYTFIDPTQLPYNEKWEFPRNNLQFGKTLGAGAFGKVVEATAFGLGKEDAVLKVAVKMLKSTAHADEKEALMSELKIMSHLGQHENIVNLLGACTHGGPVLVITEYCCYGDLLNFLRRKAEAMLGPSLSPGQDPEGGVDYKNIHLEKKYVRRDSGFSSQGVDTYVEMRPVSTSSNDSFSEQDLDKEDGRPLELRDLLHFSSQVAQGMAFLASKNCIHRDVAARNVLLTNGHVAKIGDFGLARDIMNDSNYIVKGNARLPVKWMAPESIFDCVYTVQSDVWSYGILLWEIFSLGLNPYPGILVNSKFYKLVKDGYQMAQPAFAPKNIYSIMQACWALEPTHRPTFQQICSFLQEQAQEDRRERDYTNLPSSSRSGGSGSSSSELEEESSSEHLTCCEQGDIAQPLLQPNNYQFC

[19] = molecular target: Macrophage colony-stimulating factor 1 receptor (Homo sapiens) (UniProt P07333); conditions: at 1 µM
[20] = molecular target: Tyrosine-protein kinase Fyn (Homo sapiens) (UniProt P06241); conditions: at 0.1 µM
Chain of Tyrosine-protein kinase Fyn (Homo sapiens) (P06241 2-537 limits assumed): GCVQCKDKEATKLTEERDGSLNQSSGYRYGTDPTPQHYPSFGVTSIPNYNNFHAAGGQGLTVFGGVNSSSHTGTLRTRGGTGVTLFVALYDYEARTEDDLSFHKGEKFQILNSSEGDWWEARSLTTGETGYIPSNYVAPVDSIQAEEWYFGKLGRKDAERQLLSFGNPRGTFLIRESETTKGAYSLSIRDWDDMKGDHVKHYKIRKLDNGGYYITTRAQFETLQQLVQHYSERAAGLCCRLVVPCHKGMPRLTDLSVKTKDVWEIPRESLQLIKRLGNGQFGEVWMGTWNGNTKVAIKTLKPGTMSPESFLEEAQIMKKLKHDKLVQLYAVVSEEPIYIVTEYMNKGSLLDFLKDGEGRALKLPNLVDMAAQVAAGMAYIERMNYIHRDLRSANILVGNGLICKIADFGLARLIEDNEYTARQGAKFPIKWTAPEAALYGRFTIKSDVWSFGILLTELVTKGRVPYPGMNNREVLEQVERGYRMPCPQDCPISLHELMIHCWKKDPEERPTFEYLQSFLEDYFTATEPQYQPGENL

| Structure (SMILES) | inhibition [1] [%] | inhibition [2] [%] | inhibition [3] [%] | inhibition [4] [%] | inhibition [5] [%] | inhibition [6] [%] | inhibition [7] [%] | inhibition [8] [%] | inhibition [9] [%] | inhibition [10] [%] | inhibition [11] [%] | inhibition [12] [%] | inhibition [13] [%] | inhibition [14] [%] | inhibition [15] [%] | inhibition [16] [%] | inhibition [17] [%] | inhibition [18] [%] | inhibition [19] [%] | inhibition [20] [%] |
| --- | --- | --- | --- | --- | --- | --- | --- | --- | --- | --- | --- | --- | --- | --- | --- | --- | --- | --- | --- | --- |
| c1ccc(COc2ccc(Nc3ncnc4ccc(-c5ccco5)cc34)cc2)cc1 | 3.49 | 0.6 | 1.07 | 1.15 | 0.92 | -0.18 | -0.36 | -0.99 | 1.84 | 1.17 | 5.01 | 1.78 | 0.52 | 5.13 | -0.59 | 1.83 | 0.93 | -2.64 | 0.74 | 0.27 |
| FC(F)(F)c1cccc(-c2nn3ncccc3c2-c2ccnc(Nc3ccc4c(c3)OCCO4)n2)c1 | 2.87 | 1.52 | 0.83 | 3.63 | 3.89 | 0.6 | -0.45 | 4.18 | 2.91 | 3.97 | 1.67 | 1.26 | 0.65 | 6.38 | 3.11 | 3.34 | 18.5 | 1.23 | 7.02 | 7.47 |
